The record followed here is PubChem BioAssay.

A number with no mark means an inactive call. For some of these results: Potency and affinity values are given separately. Active and inactive are the calls of the source. Unless noted, how the calls were made is not given here.

The nature of experiment [1]: antimalarial activity against Dd2 strain (AID 2302;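 active means growth inhibition above 50% at the single 2 µM test dose, taken to imply half-maximal potency below 2 µM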;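 further: 0% = DMSO untreated growth and 100% = chloroquine plus artemisinin killed control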). The conditions noted are these: P. falciparum Dd2 in RBCs, LDH growth readout, 72 h; at 2 µM; stronger effect = higher value.
Experiment [2] is described as follows: HepG2 cytotoxicity, primary screen, cytotoxicity control for P. falciparum antimalarial project, cell-based, ATP luminescence (AID 2303;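 active means inhibition above 50%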;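 further: 0% = DMSO wells and 100% = digitonin-killed cells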). The conditions noted are these: HepG2 viability, 24-48 h, at 10 µM, stronger effect = higher value.
Experiment [3] has as its target L-lactate dehydrogenase (Plasmodium falciparum (isolate CDC / Honduras)) (UniProt Q27743). Description: PfLDH activity inhibition – cell lysate, 3D7 strain, counter-screen for P. falciparum growth inhibition project (AID 2304).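 Further: 0% = vehicle and 100% = reference inhibitor.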 As to conditions: P. falciparum 3D7 crude extract, LDH APAD/NBT absorbance; at 2 µM; stronger effect = higher value. On the technique in general: The purpose of a counterscreen is to sort out artefacts and off-target activity.

Experiment [4] in a line: inhibition of 3D7 malaria parasite growth – strain 3D7 (AID 2306).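 Further: 0% = DMSO wells and 100% = chloroquine plus artemisinin control wells.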 The conditions noted are these: P. falciparum 3D7 erythrocytic growth, LDH absorbance, 72 h; at 2 µM; stronger effect = higher value.
For experiment [5], the target named is Calcium-dependent protein kinase 1 (Plasmodium falciparum (isolate 3D7)) (UniProt P62344). Kind of experiment: PfCDPK1 kinase inhibitors, biochemical, TCAMS library (AID 1159585; cut-off not given, nearly all actives have IC50 up to about 0.98 µM;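 further: inhibitors leave more ATP so luminescence rises with inhibition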). The conditions noted are these: recombinant PfCDPK1, Kinase-Glo ATP depletion luminescence.
Sequence of Calcium-dependent protein kinase 1 (Plasmodium falciparum (isolate 3D7)) (P62344 whole entry, looked up): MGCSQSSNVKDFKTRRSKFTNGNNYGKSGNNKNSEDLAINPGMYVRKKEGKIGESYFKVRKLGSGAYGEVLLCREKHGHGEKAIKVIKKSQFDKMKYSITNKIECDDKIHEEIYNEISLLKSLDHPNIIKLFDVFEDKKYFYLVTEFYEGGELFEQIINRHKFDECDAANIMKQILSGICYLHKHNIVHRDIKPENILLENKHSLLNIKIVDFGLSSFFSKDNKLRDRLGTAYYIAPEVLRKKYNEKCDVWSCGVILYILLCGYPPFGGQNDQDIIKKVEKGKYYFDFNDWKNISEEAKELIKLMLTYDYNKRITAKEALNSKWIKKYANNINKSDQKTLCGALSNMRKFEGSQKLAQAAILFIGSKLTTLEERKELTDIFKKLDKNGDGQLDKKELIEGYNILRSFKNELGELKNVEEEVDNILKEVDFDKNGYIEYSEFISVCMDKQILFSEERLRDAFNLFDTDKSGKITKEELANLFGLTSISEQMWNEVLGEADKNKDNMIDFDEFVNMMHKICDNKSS
The target in experiment [6] is Plasmodium falciparum protein kinase 6 (PK6, PF3D7_1337100) (UniProt Q8IDW1). Description: PfPK6 kinase inhibitors, biochemical, TCAMS library (AID 1159586). As to conditions: recombinant PfPK6, Kinase-Glo ATP depletion luminescence. Background: Kinase-Glo measures the ATP left after a reaction by luminescence.
Sequence of Plasmodium falciparum protein kinase 6 (PK6, PF3D7_1337100) (Q8IDW1 1-305): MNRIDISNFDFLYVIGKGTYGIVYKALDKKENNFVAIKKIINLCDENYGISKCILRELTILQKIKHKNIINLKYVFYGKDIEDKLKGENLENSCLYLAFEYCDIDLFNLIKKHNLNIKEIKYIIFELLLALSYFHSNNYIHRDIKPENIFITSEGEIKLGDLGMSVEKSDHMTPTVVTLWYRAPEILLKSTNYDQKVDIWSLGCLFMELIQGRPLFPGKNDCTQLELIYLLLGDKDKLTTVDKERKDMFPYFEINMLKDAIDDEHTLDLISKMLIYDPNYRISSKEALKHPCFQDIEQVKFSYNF
Experiment [7] addresses Protein kinase 7 (PK7), Plasmodium falciparum 3D7 (PF3D7_0213400) (UniProt Q7YTF7). Kind of experiment: inhibition of Plasmodium PK7 catalytic activity – biochemical, TCAMS antimalarial set, Kinase-Glo luminescence (AID 1159587). The conditions noted are these: recombinant PfPK7, Kinase-Glo ATP depletion luminescence.
Experiment [8] concerns the target Calcium-dependent protein kinase 4 (Plasmodium falciparum (isolate 3D7)) (UniProt Q8IBS5). Description: PfCDPK4 kinase inhibitors, biochemical, TCAMS library (AID 1159588; cut-off not given, nearly all actives have IC50 up to about 0.91 µM). The conditions noted are these: recombinant PfCDPK4, Kinase-Glo ATP depletion luminescence.

Sequence of Calcium-dependent protein kinase 4 (Plasmodium falciparum (isolate 3D7)) (Q8IBS5 whole entry, looked up): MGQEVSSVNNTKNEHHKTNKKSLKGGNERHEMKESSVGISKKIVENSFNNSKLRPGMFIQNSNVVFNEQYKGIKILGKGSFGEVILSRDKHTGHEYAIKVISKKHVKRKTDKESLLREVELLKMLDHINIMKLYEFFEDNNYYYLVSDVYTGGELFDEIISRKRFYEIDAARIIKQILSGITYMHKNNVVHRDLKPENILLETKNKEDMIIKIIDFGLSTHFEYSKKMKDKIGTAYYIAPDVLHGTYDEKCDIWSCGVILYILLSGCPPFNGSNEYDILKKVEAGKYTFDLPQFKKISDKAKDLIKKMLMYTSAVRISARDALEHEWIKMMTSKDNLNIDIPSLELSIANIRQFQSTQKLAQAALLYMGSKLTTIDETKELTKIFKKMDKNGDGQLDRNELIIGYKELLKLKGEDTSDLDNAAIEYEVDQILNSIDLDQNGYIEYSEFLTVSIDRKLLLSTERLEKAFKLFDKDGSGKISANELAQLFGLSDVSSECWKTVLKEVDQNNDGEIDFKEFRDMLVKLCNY
Sequence of L-lactate dehydrogenase (Plasmodium falciparum (isolate CDC / Honduras)) (Q27743 whole entry, looked up): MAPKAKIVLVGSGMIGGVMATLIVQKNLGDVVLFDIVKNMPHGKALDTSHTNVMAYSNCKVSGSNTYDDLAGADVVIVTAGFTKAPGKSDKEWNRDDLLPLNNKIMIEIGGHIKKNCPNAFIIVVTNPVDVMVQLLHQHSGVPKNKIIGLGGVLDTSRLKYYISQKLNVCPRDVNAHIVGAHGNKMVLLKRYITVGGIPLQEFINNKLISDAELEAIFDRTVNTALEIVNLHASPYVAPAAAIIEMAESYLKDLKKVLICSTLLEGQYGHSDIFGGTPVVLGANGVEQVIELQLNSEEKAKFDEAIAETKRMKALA
Sequence of Protein kinase 7 (PK7), Plasmodium falciparum 3D7 (PF3D7_0213400) (Q7YTF7 1-343): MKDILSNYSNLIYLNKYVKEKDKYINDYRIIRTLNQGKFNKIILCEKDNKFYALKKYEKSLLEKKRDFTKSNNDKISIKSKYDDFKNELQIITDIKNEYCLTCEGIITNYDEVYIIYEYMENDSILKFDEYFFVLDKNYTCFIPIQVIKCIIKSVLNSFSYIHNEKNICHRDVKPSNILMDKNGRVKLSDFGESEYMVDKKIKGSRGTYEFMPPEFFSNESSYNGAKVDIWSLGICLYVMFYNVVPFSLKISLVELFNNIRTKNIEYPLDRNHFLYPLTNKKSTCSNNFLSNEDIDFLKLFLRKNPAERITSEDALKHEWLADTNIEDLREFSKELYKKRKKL

As for `CC(C)(C)c1ccc(CN2CCCCC(NC(=O)c3cc(-c4cccc(Cl)c4)cs3)C2)cc1` (stereo not given), the growth inhibition in experiment [1] was 60% (active); in experiment [4], 96% (active). Further, the inhibition in experiment [2] was 11%; in experiment [3] it was 1%. Also, the result in experiment [5], in experiment [6], in experiment [7] and in experiment [8] was inactive.
Turning to `CCOc1cc2c(cc1S(=O)(=O)c1ccc(COc3ccc(C(F)(F)F)cc3)cc1)CCN(C)CC2`, the growth inhibition is 14% in experiment [1] and 87% (active) in experiment [4]. Besides, the inhibition was 27% in experiment [2] and -5% in experiment [3]. The outcome in experiment [5], in experiment [6], in experiment [7] and in experiment [8] was inactive.
For `CC(C)CNC(=O)c1cncc(-c2ccc(CN(C)C3CCN(C)CC3)cc2)c1`, the growth inhibition in experiment [1] was 84% (active); in experiment [4] it was 101% (active). The inhibition was 15% in experiment [2] and -1% in experiment [3]. Besides, the outcome in experiment [5], in experiment [6], in experiment [7] and in experiment [8] was inactive.
In the case of `Cc1ccc(/C=C/C(=O)NCCCCCN2CCC(c3c[nH]c4ccccc34)CC2)cc1`, the growth inhibition in experiment [1] is 7%; in experiment [4], 86% (active). Besides, the inhibition in experiment [2] is 36%; in experiment [3], 0%. Moreover, the result in experiment [5], in experiment [6], in experiment [7] and in experiment [8] was inactive.
Regarding `CN1CCCN(Cc2cccc(-c3cccc(NC(=O)c4ccc(C#N)cc4)c3)c2)CC1`, the growth inhibition in experiment [1] was 4%; in experiment [4], 89% (active). In addition, the figures for the inhibition in experiment [2] and in experiment [3] were 7% and 1%, respectively. In addition, the result in experiment [5], in experiment [6], in experiment [7] and in experiment [8] was inactive.
Take `COc1ccc(-c2cccc(NC(=O)c3ccc(Cl)cc3)c2)cc1CNC(C)C`: the growth inhibition is 44% in experiment [1] and 101% (active) in experiment [4]. The inhibition in experiment [2] is 53% (active); in experiment [3] it was -4%. Besides, the result in experiment [5], in experiment [6], in experiment [7] and in experiment [8] was inactive.
For the molecule `CC(C)(C)c1ccc(NC(=O)c2ccc(CN3CCCN(Cc4ccc(F)cc4)CC3)cc2)cc1`, the values for the growth inhibition in experiment [1] and in experiment [4] were 7% and 87% (active), respectively. In addition, the inhibition is 55% (active) in experiment [2] and -1% in experiment [3]. In addition, the outcome in experiment [5], in experiment [6], in experiment [7] and in experiment [8] was inactive.
In the case of `O=C(/C=C/c1ccc(Cl)c(Cl)c1)NCCCCCCN1CCN(C(=O)Nc2cc(F)cc(F)c2)CC1`, the values for the growth inhibition in experiment [1] and in experiment [4] were -1% and 86% (active), respectively. Moreover, the inhibition was 23% in experiment [2] and -1% in experiment [3]. Moreover, the outcome in experiment [5], in experiment [6], in experiment [7] and in experiment [8] was inactive.
As to `O=C(Nc1ccc(OCc2ccccc2)cc1)c1nc2ccccc2nc1Cl`, the growth inhibition in experiment [1] is 95% (active); in experiment [4] it was 96% (active). Moreover, the inhibition is 48% in experiment [2] and 3% in experiment [3]. For the same molecule, the result in experiment [5], in experiment [6], in experiment [7] and in experiment [8] was inactive.
In the case of `CCOC(=O)c1[nH]c2cc(Cl)cc(Cl)c2c1/C=C/C(=O)Nc1ccc(-c2cnc(NC(C)=O)[nH]2)cc1`, the growth inhibition is 65% (active) in experiment [1] and 100% (active) in experiment [4]. Moreover, the inhibition was 45% in experiment [2] and -3% in experiment [3]. The outcome in experiment [5], in experiment [6], in experiment [7] and in experiment [8] was inactive.
For the molecule `CC[C@H](C)CNC(=O)c1cncc(-c2cccc(CNC3Cc4ccccc4C3)c2)c1`, the values for the growth inhibition in experiment [1] and in experiment [4] were 76% (active) and 101% (active), respectively. For the same molecule, the inhibition was 5% in experiment [2] and 0% in experiment [3]. Moreover, the result in experiment [5], in experiment [6], in experiment [7] and in experiment [8] was inactive.
With `Cc1ccc2c(c1[N+](=O)[O-])N=NCC2Oc1ccccc1` (stereo not given), the growth inhibition is 19% in experiment [1] and 91% (active) in experiment [4]. The inhibition was 16% in experiment [2] and -4% in experiment [3]. In addition, the outcome in experiment [5], in experiment [6], in experiment [7] and in experiment [8] was inactive.
In the case of `CS(=O)(=O)c1ccc(CCNCc2ccc(-c3cccc(-c4nc5ccccc5[nH]4)c3)cc2)cc1`, the results for the growth inhibition in experiment [1] and in experiment [4] were 99% (active) and 100% (active), respectively. The inhibition in experiment [2] is 40%; in experiment [3], -4%. In addition, the result in experiment [5], in experiment [6], in experiment [7] and in experiment [8] was inactive.
In the case of `CCc1ccnc2c(N3CCCC3=O)cc(C(=O)N[C@@H](Cc3ccccc3)[C@H](O)CNC3CCOCC3)cc12`, the growth inhibition in experiment [1] is 98% (active); in experiment [4], 99% (active). Besides, the inhibition in experiment [2] is 2%; in experiment [3] it was 4%. Further, the result in experiment [5], in experiment [6], in experiment [7] and in experiment [8] was inactive.
On to `CCOc1ccccc1CNc1nccc(NCc2ccc(Cl)cc2Cl)n1`, for which the growth inhibition is 58% (active) in experiment [1] and 83% (active) in experiment [4]. The values for the inhibition in experiment [2] and in experiment [3] were 26% and -3%, respectively. Besides, the result in experiment [5], in experiment [6], in experiment [7] and in experiment [8] was inactive.
For `CS(=O)(=O)Cc1ccc(Nc2nccc(NC3CCN(c4nccc(C(F)(F)F)n4)CC3)n2)cc1`, the growth inhibition is 23% in experiment [1] and 88% (active) in experiment [4]. In addition, the inhibition in experiment [2] is 34%; in experiment [3], -3%. Moreover, the outcome in experiment [5], in experiment [6], in experiment [7] and in experiment [8] was inactive.
Consider `FC(F)(F)CNc1nc(Nc2ccc3ncccc3c2)nc2[nH]ccc12`, for which the growth inhibition in experiment [1] was 83% (active); in experiment [4] it was 87% (active). For the same molecule, the inhibition in experiment [2] was 37%; in experiment [3] it was 0%. In addition, the outcome in experiment [5], in experiment [6], in experiment [7] and in experiment [8] was inactive.
With `CCOC(=O)NC1=NC(C)(C)N(OCCCOc2cc(Cl)c(Cl)cc2Cl)C(N)=N1`, the growth inhibition in experiment [1] was 94% (active); in experiment [4], 97% (active). For the same molecule, the inhibition was 63% (active) in experiment [2] and -2% in experiment [3]. Further, the result in experiment [5], in experiment [6], in experiment [7] and in experiment [8] was inactive.
On to `COc1ccccc1CNC(=O)c1nn(-c2ccc(Cl)cc2)c(=O)c2ccccc12`, for which the growth inhibition was 80% (active) in experiment [1] and 101% (active) in experiment [4]. The inhibition in experiment [2] was -2%; in experiment [3], 6%. Further, the outcome in experiment [5], in experiment [6], in experiment [7] and in experiment [8] was inactive.
For the molecule `N=C(N)c1ccc(NC(=O)Cc2nc3ccc(C(=N)N)cc3[nH]2)cc1`, the growth inhibition is 81% (active) in experiment [1] and 87% (active) in experiment [4]. The results for the inhibition in experiment [2] and in experiment [3] were 4% and 2%, respectively. Besides, the outcome in experiment [5], in experiment [6], in experiment [7] and in experiment [8] was inactive.

As a reminder, the inhibition is the relative decrease from the control value, in per cent.
